Data: PubChem BioAssay AID1159580 (chemical genetic matrix, 2015)
Screen size: about 5,500 compounds; about 2,000 (36%) were called active. Inconclusive results (about 18%) are left out. No stated cut-off is given here; in the data, active means normalized growth mostly below about 0.91 (no sharp cut-off); inconclusive means no clear call, values can overlap the other calls; inactive means mostly above about 0.92. The list shows a part of the results.

Assay: chemical genetic growth profiling, strain panel (AID 1159580);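 further: tested at 20 µM; growth read once vehicle control cultures reached saturation at 30 °C; 1 = growth at the plate median or of vehicle wells; lower values mean less growth of the strain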
Conditions: growth OD

Measured: normalized growth

NC[C@H]1O[C@H](OC2[C@@H](N)C[C@@H](N)[C@H](O[C@H]3O[C@H](CO)[C@@H](O)[C@H](N)[C@H]3O)[C@H]2O)[C@H](O)[C@@H](O)[C@@H]1O (some centres undefined)
inactive: S. cerevisiae deletion strains, locus YJR066W, strain TOR1, active compounds read low 0.956 | S. cerevisiae deletion strains, locus YJR075W, strain HOC1, active compounds read low 0.996 | S. cerevisiae deletion strains, locus YKL009W, strain mrt4, active compounds read low 0.985 | S. cerevisiae deletion strains, locus YKL068W, active compounds read low 0.986 | S. cerevisiae deletion strains, locus YKL085W, strain MDH1 (second series), active compounds read low 0.98 | S. cerevisiae deletion strains, locus YKL085W, strain MDH1, active compounds read low 0.98 | S. cerevisiae deletion strains, locus YKL160W, strain elf1, active compounds read low 0.979 | S. cerevisiae deletion strains, locus YKR001C, strain vps1, active compounds read low 0.994 | S. cerevisiae deletion strains, locus YKR026C, strain gcn3, active compounds read low 0.998 | S. cerevisiae deletion strains, locus YKR091W, strain srl3, active compounds read low 1.01 | S. cerevisiae deletion strains, locus YLL001W, strain dnm1, active compounds read low 0.973 | S. cerevisiae deletion strains, locus YLL026W, active compounds read low 1.01 | S. cerevisiae deletion strains, locus YLL041C, strain sdh2, active compounds read low 0.999 | S. cerevisiae deletion strains, locus YLR027C, strain aat2, active compounds read low 1.01 | S. cerevisiae deletion strains, locus YLR039C, strain RIC1, active compounds read low 0.927 | S. cerevisiae deletion strains, locus YLR058C, strain SHM2, active compounds read low 0.978 | S. cerevisiae deletion strains, locus YLR102C, strain apc9, active compounds read low 0.984 | S. cerevisiae deletion strains, locus YLR113W, strain HOG1, active compounds read low 1 | S. cerevisiae deletion strains, locus YLR221C, strain rsa3, active compounds read low 1.01 | S. cerevisiae deletion strains, locus YLR258W, strain gsy2, active compounds read low 1 | S. cerevisiae deletion strains, locus YLR262C, strain YPT6 (second series), active compounds read low 0.994 | S. cerevisiae deletion strains, locus YLR262C, strain YPT6, active compounds read low 1.04 | S. cerevisiae deletion strains, locus YLR268W, strain sec22, active compounds read low 0.986 | S. cerevisiae deletion strains, locus YLR320W, strain mms22, active compounds read low 0.987 | S. cerevisiae deletion strains, locus YLR330W, strain CHS5, active compounds read low 0.993 | S. cerevisiae deletion strains, locus YLR342W, strain FKS1 (second series), active compounds read low 1 | S. cerevisiae deletion strains, locus YLR342W, strain FKS1, active compounds read low 0.995 | S. cerevisiae deletion strains, locus YLR357W, strain rsc2, active compounds read low 0.979 | S. cerevisiae deletion strains, locus YLR370C, strain arc18, active compounds read low 0.993 | S. cerevisiae deletion strains, locus YLR371W, strain rom2, active compounds read low 0.981 | S. cerevisiae deletion strains, locus YLR384C, strain iki3, active compounds read low 0.994 | S. cerevisiae deletion strains, locus YLR418C, strain cdc73, active compounds read low 0.97 | S. cerevisiae deletion strains, locus YML016C, strain PPZ1, active compounds read low 0.99 | S. cerevisiae deletion strains, locus YML032C, strain rad52, active compounds read low 0.984 | S. cerevisiae deletion strains, locus YML120C, strain ndi1, active compounds read low 0.999 | S. cerevisiae deletion strains, locus YML124C, strain tub3, active compounds read low 0.984 | S. cerevisiae deletion strains, locus YMR058W, strain fet3, active compounds read low 1 | S. cerevisiae deletion strains, locus YMR078C, strain ctf18, active compounds read low 0.969 | S. cerevisiae deletion strains, locus YMR125W, strain sto1, active compounds read low 0.973 | S. cerevisiae deletion strains, locus YMR129W, active compounds read low 0.997 | S. cerevisiae deletion strains, locus YMR205C, strain PFK2, active compounds read low 0.975 | S. cerevisiae deletion strains, locus YMR223W, strain ubp8, active compounds read low 0.957 | S. cerevisiae deletion strains, locus YMR231W, strain pep5, active compounds read low 0.993 | S. cerevisiae deletion strains, locus YMR263W, strain SAP30, active compounds read low 0.999 | S. cerevisiae deletion strains, locus YMR307W, strain GAS1, active compounds read low 1.03 | S. cerevisiae deletion strains, locus YNL067W, strain RPL9B, active compounds read low 0.997 | S. cerevisiae deletion strains, locus YNL071W, strain lat1, active compounds read low 0.998 | S. cerevisiae deletion strains, locus YNL153C, strain GIM3, active compounds read low 0.993 | S. cerevisiae deletion strains, locus YNL183C, strain NPR1, active compounds read low 0.969 | S. cerevisiae deletion strains, locus YNL209W, strain ssb2, active compounds read low 0.996 | S. cerevisiae deletion strains, locus YNL233W, strain BNI4, active compounds read low 0.993 | S. cerevisiae deletion strains, locus YNL248C, strain rpa49, active compounds read low 0.988 | S. cerevisiae deletion strains, locus YNL250W, strain rad50, active compounds read low 0.974 | S. cerevisiae deletion strains, locus YNL271C, strain bni1, active compounds read low 0.978 | S. cerevisiae deletion strains, locus YNL298W, strain CLA4, active compounds read low 0.97 | S. cerevisiae deletion strains, locus YNL307C, strain MCK1, active compounds read low 0.971 | S. cerevisiae deletion strains, locus YNL322C, strain KRE1 (second series), active compounds read low 0.986 | S. cerevisiae deletion strains, locus YNL322C, strain KRE1, active compounds read low 0.996 | S. cerevisiae deletion strains, locus YNR049C, strain mso1, active compounds read low 0.992 | S. cerevisiae deletion strains, locus YNR052C, strain pop2, active compounds read low 0.973 | S. cerevisiae deletion strains, locus YOL006C, strain TOP1, active compounds read low 0.968 | S. cerevisiae deletion strains, locus YOL012C, strain htz1 1.24 | S. cerevisiae deletion strains, locus YOL147C, strain pex11, active compounds read low 0.982 | S. cerevisiae deletion strains, locus YOR001W, strain rrp6, active compounds read low 1.02 | S. cerevisiae deletion strains, locus YOR061W, strain CKA2, active compounds read low 0.989 | S. cerevisiae deletion strains, locus YOR069W, strain VPS5, active compounds read low 0.989 | S. cerevisiae deletion strains, locus YOR070C, strain gyp1, active compounds read low 0.998 | S. cerevisiae deletion strains, locus YOR080W, strain dia2, active compounds read low 1 | S. cerevisiae deletion strains, locus YOR083W, strain WHI5, active compounds read low 0.988 | S. cerevisiae deletion strains, locus YOR106W, strain vam3, active compounds read low 0.976 | S. cerevisiae deletion strains, locus YOR136W, strain idh2, active compounds read low 0.984 | S. cerevisiae deletion strains, locus YOR144C, strain elg1, active compounds read low 0.987 | S. cerevisiae deletion strains, locus YOR184W, strain ser1, active compounds read low 0.971 | S. cerevisiae deletion strains, locus YOR231W, strain MKK1, active compounds read low 0.983 | S. cerevisiae deletion strains, locus YOR265W, strain rbl2, active compounds read low 1 | S. cerevisiae deletion strains, locus YOR270C, strain vph1, active compounds read low 1.02 | S. cerevisiae deletion strains, locus YOR290C, strain snf2, active compounds read low 0.949 | S. cerevisiae deletion strains, locus YOR316C, strain cot1, active compounds read low 0.98 | S. cerevisiae deletion strains, locus YPL051W, strain arl3, active compounds read low 0.992 | S. cerevisiae deletion strains, locus YPL078C, strain atp4, active compounds read low 0.992 | S. cerevisiae deletion strains, locus YPL106C, strain sse1, active compounds read low 0.998 | S. cerevisiae deletion strains, locus YPL240C, strain hsp82, active compounds read low 0.987 | S. cerevisiae deletion strains, locus YPL256C, strain CLN2, active compounds read low 0.994 | S. cerevisiae deletion strains, locus YPR119W, strain clb2, active compounds read low 0.977 | S. cerevisiae deletion strains, locus YPR141C, strain kar3, active compounds read low 0.962 | S. cerevisiae deletion strains, locus YPR163C, strain tif3, active compounds read low 0.978 | S. cerevisiae deletion strains, locus YPR167C, strain met16, active compounds read low 0.981 | S. cerevisiae deletion strains, strain wtn01, active compounds read low 0.989 | S. cerevisiae strains, strain wild type, active compounds read low 0.995
